# Results taken from the supplement of paper PMC6555819.
# How the values were obtained:
# Assay in all cases: PBM binding z-score (relative to random genomic background probes); higher = stronger binding; sequences stand for … in GC…GCGATTGACAGCGTAGAATGAAGG
# [1] = test system: PPARg:RXRa DBDmut IVT, anti-RXR (DBD mutation: RXRa K156A/R161A, NR concentration 270 nM, RXRa partner concentration 90 nM)
# Outline: (§1)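 Random background probes are the reference for binding z-scores. These scores derive from regression-normalized fluorescence on custom Agilent 4×180K protein-binding microarrays incubated 1 h with ligand-free nuclear receptor dimers. Binding was detected with antibodies against each partner (one per run).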
# [2] = test system: PPARg:RXRa IVT, anti-PPARg (NR concentration 270 nM, RXRa partner concentration 90 nM)
# Outline: as §1
# [3] = test system: PPARg DBDmut:RXRa IVT, anti-PPARg (DBD mutation: PPARg1 K132A/R137A, NR concentration 270 nM, RXRa partner concentration 90 nM)
# Outline: as §1
# [4] = test system: PPARg DBDmut IVT, anti-PPARg (DBD mutation: PPARg1 K132A/R137A, NR concentration 270 nM)
# Outline: as §1
# [5] = test system: PPARg homodimer (NR concentration 180 nM)
# Outline: as §1
# [6] = test system: PXR:RXRa (NR concentration 270 nM, RXRa partner concentration 90 nM)
# Outline: as §1
# [7] = test system: PXR homodimer (NR concentration 270 nM)
# Outline: as §1
# [8] = test system: RARa:RXR (NR concentration 270 nM, RXRa partner concentration 90 nM)
# Outline: as §1
# [9] = test system: RARa homodimer (NR concentration 270 nM)
# Outline: as §1
# [10] = test system: RARb:RXRa (NR concentration 270 nM, RXRa partner concentration 90 nM)
# Outline: as §1
# [11] = test system: RARb homodimer (NR concentration 270 nM)
# Outline: as §1
# [12] = test system: RARg:RXRa (NR concentration 270 nM, RXRa partner concentration 90 nM)
# Outline: as §1
# [13] = test system: RARg homodimer (NR concentration 270 nM)
# Outline: as §1
# [14] = test system: RXRa DBDmut IVT, anti-RXR (DBD mutation: RXRa K156A/R161A, NR concentration 90 nM)
# Outline: as §1
# [15] = test system: RXRa homodimer (NR concentration 180 nM)
# Outline: as §1
# [16] = test system: THRa:RXRa (NR concentration 90 nM, RXRa partner concentration 90 nM)
# Outline: as §1
# [17] = test system: THRa homodimer (NR concentration 90 nM)
# Outline: as §1
# [18] = test system: VDR homodimer (NR concentration 270 nM)
# Outline: as §1
Sequence,PBM binding z-score [1],PBM binding z-score [2],PBM binding z-score [3],PBM binding z-score [4],PBM binding z-score [5],PBM binding z-score [6],PBM binding z-score [7],PBM binding z-score [8],PBM binding z-score [9],PBM binding z-score [10],PBM binding z-score [11],PBM binding z-score [12],PBM binding z-score [13],PBM binding z-score [14],PBM binding z-score [15],PBM binding z-score [16],PBM binding z-score [17],PBM binding z-score [18]
AGTCAAACTTCACTAGGTAACGTAAGATTCAGCT,1.97,2.66,0.854,1.24,0.579,-0.238,0.241,-0.00905,-0.136,0.174,-0.374,0.121,0.346,0.238,-0.0168,0.342,0.203,-0.395
ACTATTATTTGACTTAGGGCAACCGATACGACGC,0.814,0.633,1.79,2.46,2.16,0.502,1.69,0.728,3.4,1.21,1.2,1.18,1.35,1.24,0.818,1.18,1.52,1.41
ATTATTAGTTGAGACGAGGGCAACCGATAGGTTG,0.469,1.43,1.76,1.3,1.77,1.72,1.69,1.4,2.49,1.48,1.64,1.02,1.18,0.511,0.708,2.79,0.878,1.63
CCTACTGGGCCACGAAAGATCATTGATTCAGTGA,5.69,5.25,0.632,-0.411,0.215,-0.421,-0.111,-0.0697,-0.401,0.211,-0.335,-0.154,0.283,-0.361,0.0459,-0.0965,-0.393,-0.52
CCGACAGGGGCAGAAAGGTTACCATACCATCCGG,-0.112,0.0354,-1.22,-0.752,1.16,1.25,0.36,1.92,0.385,1.95,2.48,1.84,1.71,-0.361,1.99,1.14,-0.126,0.344
CGTCGAAGGTCAGCAGGTCAGTGAAAGCGACGTG,2.98,3.25,-0.047,-1.4,4.2,3.44,0.233,4.8,1.59,5.24,4.94,6.48,6.93,1.34,5.06,2.88,0.495,1
CTCGAAAGGTCGGTTTAGGTGAGTATACGGATAA,0.133,0.896,0.666,0.13,1.29,1.51,0.344,1.64,0.736,2.66,1.77,2.33,2.31,1.26,1.8,4.51,0.786,1.04
